# Test results: PubChem BioAssay AID1159580 (chemical genetic matrix, 2015)
# Screen size: about 5,500 compounds; about 2,000 (36%) were called active. Inconclusive results (about 18%) are left out. The list shows a part of the results. A number with no mark means an inactive call. No stated cut-off is given here; in the data, active means normalized growth mostly below about 0.91 (no sharp cut-off); inconclusive means no clear call, values can overlap the other calls; inactive means mostly above about 0.92.
# Experiment: chemical genetic growth profiling, strain panel (AID 1159580);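 further: tested at 20 µM; growth read once vehicle control cultures reached saturation at 30 °C; 1 = growth at the plate median or of vehicle wells; lower values mean less growth of the strain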
# Conditions: S. cerevisiae deletion strains, growth OD
# [1] = locus YAL021C, strain ccr4, hits give low values
# [2] = locus YAL026C, strain drs2, hits give low values
# [3] = locus YAL030W, strain snc1, hits give low values
# [4] = locus YBL061C, strain skt5, hits give low values
# [5] = locus YBR009C, strain hhf1, hits give low values
# [6] = locus YBR023C, strain chs3, hits give low values
# [7] = locus YBR171W, strain sec66, hits give low values
# [8] = locus YBR231C, strain swc5, hits give low values
# [9] = locus YBR279W, strain paf1, hits give low values
# [10] = locus YCL011C, strain gbp2, hits give low values
# [11] = locus YCL016C, strain dcc1, hits give low values
# [12] = locus YCL061C, strain MRC1, hits give low values
# [13] = locus YCL069W, strain vba3, hits give low values
# [14] = locus YCR088W, strain abp1, hits give low values
# [15] = locus YDL005C, strain med2, hits give low values
# [16] = locus YDL040C, strain nat1, hits give low values
# [17] = locus YDR001C, strain nth1, hits give low values
# [18] = locus YDR069C, strain doa4, hits give low values
# [19] = locus YDR137W, strain rgp1, hits give low values
# [20] = locus YDR159W, strain sac3, hits give low values
# [21] = locus YDR297W, strain sur2, hits give low values
# [22] = locus YDR334W, strain swr1, hits give low values
# [23] = locus YDR335W, strain msn5, hits give low values
# [24] = locus YDR392W, strain spt3, hits give low values
# [25] = locus YEL003W, strain gim4, hits give low values
# [26] = locus YEL037C, strain rad23, hits give low values
# [27] = locus YEL061C, strain CIN8 (second series), hits give low values
# [28] = locus YER015W, strain faa2, hits give low values
# [29] = locus YER016W, strain bim1, hits give low values
# [30] = locus YER111C, strain swi4, hits give low values
# [31] = locus YER155C, strain BEM2 (second series), hits give low values
# [32] = locus YFR010W, strain ubp6, hits give low values
# [33] = locus YGL167C, strain pmr1, hits give low values
# [34] = locus YGL173C, strain kem1, hits give low values
# [35] = locus YGL227W, strain vid30, hits give low values
# [36] = locus YGL240W, strain doc1, hits give low values
# [37] = locus YGL253W, strain hxk2, hits give low values
# [38] = locus YHR013C, strain ard1, hits give low values
# [39] = locus YHR027C, strain rpn1, hits give low values
# [40] = locus YHR030C, strain SLT2, hits give low values
# [41] = locus YHR079C, strain IRE1, hits give low values
# [42] = locus YHR142W, strain chs7, hits give low values
# [43] = locus YJL092W, strain hpr5, hits give low values
# [44] = locus YJL095W, strain BCK1 (second series), hits give low values
# [45] = locus YJL095W, strain BCK1, hits give low values
# [46] = locus YJL115W, strain asf1, hits give low values
# [47] = locus YJL129C, strain trk1, hits give low values
# [48] = locus YJL154C, strain vps35, hits give low values
# [49] = locus YJL164C, strain tpk1, hits give low values
# [50] = locus YJL166W, strain qcr8, hits give low values
# [51] = locus YJR066W, strain TOR1, hits give low values
# [52] = locus YKL160W, strain elf1, hits give low values
# [53] = locus YKR026C, strain gcn3, hits give low values
# [54] = locus YKR091W, strain srl3, hits give low values
# [55] = locus YLL001W, strain dnm1, hits give low values
# [56] = locus YLL026W, hits give low values
# [57] = locus YLL041C, strain sdh2, hits give low values
# [58] = locus YLR027C, strain aat2, hits give low values
# [59] = locus YLR113W, strain HOG1, hits give low values
# [60] = locus YLR221C, strain rsa3, hits give low values
# [61] = locus YLR258W, strain gsy2, hits give low values
# [62] = locus YLR262C, strain YPT6 (second series), hits give low values
# [63] = locus YLR320W, strain mms22, hits give low values
# [64] = locus YLR342W, strain FKS1, hits give low values
# [65] = locus YLR357W, strain rsc2, hits give low values
# [66] = locus YLR370C, strain arc18, hits give low values
# [67] = locus YLR384C, strain iki3, hits give low values
# [68] = locus YML120C, strain ndi1, hits give low values
# [69] = locus YMR058W, strain fet3, hits give low values
# [70] = locus YMR125W, strain sto1, hits give low values
# [71] = locus YMR129W, hits give low values
# [72] = locus YMR205C, strain PFK2, hits give low values
# [73] = locus YMR231W, strain pep5, hits give low values
# [74] = locus YNL071W, strain lat1, hits give low values
# [75] = locus YNL183C, strain NPR1, hits give low values
# [76] = locus YNL209W, strain ssb2, hits give low values
# [77] = locus YNL248C, strain rpa49, hits give low values
# [78] = locus YNL322C, strain KRE1 (second series), hits give low values
# [79] = locus YNR049C, strain mso1, hits give low values
# [80] = locus YOR001W, strain rrp6, hits give low values
# [81] = locus YOR070C, strain gyp1, hits give low values
# [82] = locus YOR080W, strain dia2, hits give low values
# [83] = locus YOR083W, strain WHI5, hits give low values
# [84] = locus YOR106W, strain vam3, hits give low values
# [85] = locus YOR231W, strain MKK1, hits give low values
# [86] = locus YOR265W, strain rbl2, hits give low values
# [87] = locus YOR270C, strain vph1, hits give low values
# [88] = locus YOR290C, strain snf2, hits give low values
# [89] = locus YPL051W, strain arl3, hits give low values
# [90] = locus YPL078C, strain atp4, hits give low values
# [91] = locus YPL106C, strain sse1, hits give low values
# [92] = locus YPL240C, strain hsp82, hits give low values
# [93] = locus YPL256C, strain CLN2, hits give low values
smiles,measurement,setting,value
COc1cc(/C=C/C(=O)/C=C(O)/C=C/c2ccc(O)c(OC)c2)ccc1O,normalized growth,[1],0.0789 (active)
same,normalized growth,[2],0.118 (active)
same,normalized growth,[3],0.157 (active)
same,normalized growth,[4],0.175 (active)
same,normalized growth,[5],0.149 (active)
same,normalized growth,[6],0.172 (active)
same,normalized growth,[7],0.132 (active)
same,normalized growth,[8],0.091 (active)
same,normalized growth,[9],0.307 (active)
same,normalized growth,[10],0.184 (active)
same,normalized growth,[11],0.4 (active)
same,normalized growth,[12],0.216 (active)
same,normalized growth,[13],0.224 (active)
same,normalized growth,[14],0.265 (active)
same,normalized growth,[15],0.089 (active)
same,normalized growth,[16],0.0875 (active)
same,normalized growth,[17],0.249 (active)
same,normalized growth,[18],0.0822 (active)
same,normalized growth,[19],0.149 (active)
same,normalized growth,[20],0.112 (active)
same,normalized growth,"locus YDR195W, strain ref2",0.156 (active)
same,normalized growth,[21],0.187 (active)
same,normalized growth,[22],0.109 (active)
same,normalized growth,[23],0.0992 (active)
same,normalized growth,[24],0.14 (active)
same,normalized growth,[25],0.0989 (active)
same,normalized growth,[26],0.155 (active)
same,normalized growth,[27],0.243 (active)
same,normalized growth,[28],0.119 (active)
same,normalized growth,[29],0.396 (active)
same,normalized growth,[30],0.094 (active)
same,normalized growth,[31],0.242 (active)
same,normalized growth,[32],0.187 (active)
same,normalized growth,[33],0.177 (active)
same,normalized growth,[34],0.107 (active)
same,normalized growth,[35],0.507 (active)
same,normalized growth,[36],0.399 (active)
same,normalized growth,[37],0.224 (active)
same,normalized growth,[38],0.178 (active)
same,normalized growth,[39],0.0816 (active)
same,normalized growth,[40],0.653 (active)
same,normalized growth,[41],0.574 (active)
same,normalized growth,[42],0.0884 (active)
same,normalized growth,[43],0.222 (active)
same,normalized growth,[44],0.0924 (active)
same,normalized growth,[45],0.546 (active)
same,normalized growth,[46],0.313 (active)
same,normalized growth,[47],0.108 (active)
same,normalized growth,[48],0.251 (active)
same,normalized growth,[49],0.143 (active)
same,normalized growth,[50],0.0762 (active)
same,normalized growth,[51],0.828
same,normalized growth,[52],0.433 (active)
same,normalized growth,[53],0.229 (active)
same,normalized growth,[54],0.304 (active)
same,normalized growth,[55],0.212 (active)
same,normalized growth,[56],0.131 (active)
same,normalized growth,[57],0.0974 (active)
same,normalized growth,[58],0.161 (active)
same,normalized growth,[59],0.227 (active)
same,normalized growth,[60],0.204 (active)
same,normalized growth,[61],0.17 (active)
same,normalized growth,[62],0.142 (active)
same,normalized growth,[63],0.163 (active)
same,normalized growth,[64],0.173 (active)
same,normalized growth,[65],0.34 (active)
same,normalized growth,[66],0.171 (active)
same,normalized growth,[67],0.155 (active)
same,normalized growth,[68],0.115 (active)
same,normalized growth,[69],0.0838 (active)
same,normalized growth,[70],0.16 (active)
same,normalized growth,[71],0.276 (active)
same,normalized growth,[72],0.134 (active)
same,normalized growth,[73],0.134 (active)
same,normalized growth,[74],0.269 (active)
same,normalized growth,[75],0.761 (active)
same,normalized growth,[76],0.0983 (active)
same,normalized growth,[77],0.443 (active)
same,normalized growth,[78],0.16 (active)
same,normalized growth,[79],0.175 (active)
same,normalized growth,[80],0.139 (active)
same,normalized growth,[81],0.416 (active)
same,normalized growth,[82],0.0852 (active)
same,normalized growth,[83],0.203 (active)
same,normalized growth,[84],0.0922 (active)
same,normalized growth,[85],0.575 (active)
same,normalized growth,[86],0.159 (active)
same,normalized growth,[87],0.115 (active)
same,normalized growth,[88],0.101 (active)
same,normalized growth,[89],0.118 (active)
same,normalized growth,[90],0.182 (active)
same,normalized growth,[91],0.251 (active)
same,normalized growth,[92],0.294 (active)
same,normalized growth,[93],0.494 (active)
COc1cc(O)c(C(=O)/C=C/c2ccc(O)c(OC)c2)c(OC)c1,normalized growth,[1],0.948
same,normalized growth,[2],0.896 (active)
same,normalized growth,[3],0.972
same,normalized growth,[4],0.983
same,normalized growth,[5],0.948
same,normalized growth,[6],0.979
same,normalized growth,[7],0.971
same,normalized growth,[8],0.951
same,normalized growth,[9],0.989
same,normalized growth,[10],0.947
same,normalized growth,[11],0.981
same,normalized growth,[12],0.984
same,normalized growth,[13],0.972
same,normalized growth,[14],0.976
same,normalized growth,[15],0.976
same,normalized growth,[16],0.975
same,normalized growth,[17],0.98
same,normalized growth,[18],0.907
same,normalized growth,[19],0.947
same,normalized growth,[20],0.941
same,normalized growth,"locus YDR195W, strain ref2",0.972
same,normalized growth,[21],0.975
same,normalized growth,[22],0.936
same,normalized growth,[23],0.973
same,normalized growth,[24],0.532 (active)
same,normalized growth,[25],0.82 (active)
same,normalized growth,[26],0.949
same,normalized growth,[27],0.977
same,normalized growth,[28],0.973
same,normalized growth,[29],0.981
same,normalized growth,[30],0.965
same,normalized growth,[31],0.83 (active)
same,normalized growth,[32],0.899 (active)
same,normalized growth,[33],0.975
same,normalized growth,[34],0.962
same,normalized growth,[35],0.987
same,normalized growth,[36],0.928
same,normalized growth,[37],0.877 (active)
same,normalized growth,[38],0.902
same,normalized growth,[39],0.965
same,normalized growth,[40],0.96
same,normalized growth,[41],0.973
same,normalized growth,[42],0.923
same,normalized growth,[43],0.961
same,normalized growth,[44],0.979
same,normalized growth,[45],0.982
same,normalized growth,[46],0.969
same,normalized growth,[47],0.965
same,normalized growth,[48],0.987
same,normalized growth,[49],0.889 (active)
same,normalized growth,[50],0.94
same,normalized growth,"locus YJL187C, strain SWE1, hits give low values",0.979
same,normalized growth,[51],0.926
same,normalized growth,[52],0.968
same,normalized growth,[53],0.977
same,normalized growth,[54],0.985
same,normalized growth,[55],0.984
same,normalized growth,[56],0.972
same,normalized growth,[57],0.961
same,normalized growth,[58],0.928
same,normalized growth,[59],0.967
same,normalized growth,[60],0.908
same,normalized growth,[61],0.961
same,normalized growth,[62],0.884
same,normalized growth,[63],0.947
same,normalized growth,[64],0.961
same,normalized growth,[65],0.983
same,normalized growth,[66],0.977
same,normalized growth,[67],0.992
same,normalized growth,[68],0.975
same,normalized growth,[69],0.812 (active)
same,normalized growth,[70],0.899
same,normalized growth,[71],0.981
same,normalized growth,[72],0.988
same,normalized growth,[73],0.942
same,normalized growth,[74],0.877 (active)
same,normalized growth,[75],0.955
same,normalized growth,[76],0.986
same,normalized growth,[77],0.906
same,normalized growth,[78],0.985
same,normalized growth,[79],0.977
same,normalized growth,[80],0.922
same,normalized growth,[81],0.962
same,normalized growth,[82],0.986
same,normalized growth,[83],0.98
same,normalized growth,[84],0.896
same,normalized growth,[85],0.967
same,normalized growth,[86],0.965
same,normalized growth,[87],0.845
same,normalized growth,[88],0.939
same,normalized growth,[89],0.928
same,normalized growth,[90],0.972
same,normalized growth,[91],0.911
same,normalized growth,[92],0.976
same,normalized growth,[93],0.928
